Results from PubChem BioAssay (NCATS).
“And” between values parts separate entries of the source, which are not always exact repeats. Equal values may be shown once. Values without a mark were called inactive. Records with an inconclusive call do not appear. The source made the active and inactive calls. Unless noted, the call rests on the fitted dose curve; in most records, active means well fitted curve in the direction sought with a large enough effect; inconclusive means small, poorly fitted or top-dose-only effect, or another doubt; inactive means no such curve, though single readings can be large; an effect the other way counts as inactive or inconclusive.

Test system: not listed separately
Test: qHTS assay for small molecule antagonists of the retinoid-related orphan receptor gamma (ROR-gamma) signaling pathway - cell viability counter screen (AID 720652; active means well fitted curve in the direction sought with a large enough effect in the repeat runs; an effect the other way counts as inactive or inconclusive;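 further: CHO reporter cells with doxycycline-induced ROR-gamma expression; compound exposure lasted 16 hr before ATP read; on the % scale 0 is the no-effect control and ±100 the full control effect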)
Settings: RORgamma reporter cell line viability counter screen; series mostly up to 92.2 µM; activity change, negative = cytotoxicity: at the top concentration
Outline: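 Counter screen in CHO cells carrying TET-inducible ROR-gamma and an ROR response element-luciferase reporter; cells plated 5 hr, compound pinned, doxycycline added, then 16 hr at 37 C. Viability read as intracellular ATP by CellTiter-Glo luminescence.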

| SMILES | activity change, negative = cytotoxicity |
| --- | --- |
| NC(=Nc1ccccc1)Nc1ccccc1 | 7.95% (inactive) |
| CN=C(NC#N)NCCSCc1nc[nH]c1C | 1.63% (inactive) |
| CCCCOCCOCCOCc1cc2c(cc1CCC)OCO2 | 2.88% (inactive) |
| O=c1[nH]c(=O)n([C@H]2C[C@H](O)[C@@H](CO)O2)cc1Br | -1.36% (inactive) |

Test system: not listed separately
Test: qHTS assay for small molecule agonists of the antioxidant response element (ARE) signaling pathway measured by Nrf2-dependant transcriptional activity - cell viability counter screen (AID 720653; active means well fitted curve in the direction sought with a large enough effect in the repeat runs; an effect the other way counts as inactive or inconclusive; further: on the % scale 0 is the no-effect control and ±100 the full control effect)
Settings: ARE-bla HepG2 viability, CellTiter-Glo ATP luminescence, 16 h; max response: active compounds read low
Outline: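 Cytotoxicity counter screen: intracellular ATP quantified by CellTiter-Glo luminescence in the same ARE-bla HepG2 plates, after 16 h compound exposure and a 2 h beta-lactamase substrate step.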

| SMILES | max response |
| --- | --- |
| Nc1ncn([C@@H]2O[C@H](CO)[C@@H](O)[C@H]2O)c(=O)n1 | -13.9% and 0.747% |
| CC(=O)Nc1nnc(S(N)(=O)=O)s1 | 1.81% |
| CC(=O)[C@@]1(O)CC[C@H]2[C@@H]3CCC4=CC(=O)CC[C@]4(C)[C@H]3CC[C@@]21C | -7.45% |
| Cc1ccc(S(=O)(=O)NC(=O)NN2CCCCCC2)cc1 | 1.34% |
| CN=C(NC#N)NCCSCc1nc[nH]c1C | 0.359% |
| CCCCOCCOCCOCc1cc2c(cc1CCC)OCO2 | -10.7% and -4.66% |
| O=c1[nH]c(=O)n([C@H]2C[C@H](O)[C@@H](CO)O2)cc1Br | -13.7% |

Target: Hexokinase-4 (Homo sapiens) + Glucokinase regulatory protein (Homo sapiens) (UniProt P35557+Q14397)
Sequence (P35557 whole entry, looked up): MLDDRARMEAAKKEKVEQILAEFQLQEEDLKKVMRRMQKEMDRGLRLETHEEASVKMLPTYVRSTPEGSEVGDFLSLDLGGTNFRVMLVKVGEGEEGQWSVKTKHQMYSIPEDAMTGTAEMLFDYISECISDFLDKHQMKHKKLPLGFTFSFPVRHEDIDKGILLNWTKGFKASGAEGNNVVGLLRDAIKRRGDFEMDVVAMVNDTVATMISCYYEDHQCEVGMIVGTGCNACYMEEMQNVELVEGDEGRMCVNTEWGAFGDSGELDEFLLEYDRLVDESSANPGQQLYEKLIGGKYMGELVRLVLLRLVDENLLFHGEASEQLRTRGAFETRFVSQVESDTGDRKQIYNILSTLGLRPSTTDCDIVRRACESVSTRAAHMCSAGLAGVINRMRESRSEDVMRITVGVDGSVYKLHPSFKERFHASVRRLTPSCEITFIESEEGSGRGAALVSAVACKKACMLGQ
Sequence (Q14397 whole entry, looked up): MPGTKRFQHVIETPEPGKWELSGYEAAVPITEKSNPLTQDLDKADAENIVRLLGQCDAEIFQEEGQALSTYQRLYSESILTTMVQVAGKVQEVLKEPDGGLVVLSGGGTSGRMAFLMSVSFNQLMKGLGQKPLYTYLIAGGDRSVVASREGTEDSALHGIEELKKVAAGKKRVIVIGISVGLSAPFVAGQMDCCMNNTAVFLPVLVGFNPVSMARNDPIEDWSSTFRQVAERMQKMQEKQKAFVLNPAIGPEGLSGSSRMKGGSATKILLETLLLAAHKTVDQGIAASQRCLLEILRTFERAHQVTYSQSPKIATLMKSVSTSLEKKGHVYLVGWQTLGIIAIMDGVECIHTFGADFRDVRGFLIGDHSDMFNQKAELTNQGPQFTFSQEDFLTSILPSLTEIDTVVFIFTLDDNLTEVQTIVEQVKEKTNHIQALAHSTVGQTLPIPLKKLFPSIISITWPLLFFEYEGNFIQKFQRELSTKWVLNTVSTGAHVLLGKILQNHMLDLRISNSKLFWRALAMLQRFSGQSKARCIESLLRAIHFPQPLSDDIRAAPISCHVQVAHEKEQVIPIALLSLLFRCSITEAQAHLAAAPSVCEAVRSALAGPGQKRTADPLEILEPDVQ
Test: qHTS assay for inhibitors of recombinant human GCK-GKRP interaction: Diaphorase-coupled assay (AID 743205)
Settings: G6PDH/diaphorase resorufin fluorescence; series mostly up to 57.5 µM; activity change, positive = activation: at the top concentration
Outline: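 Resorufin fluorescence (525/590 nm), read each minute over 30 min, reports GCK activity coupled via G6PDH and diaphorase. Reaction: 10 nM GST-GCK, 10 nM FLAG-GKRP, 5 mM glucose, 0.4 mM ATP, 0.15 mM NADP+, 0.1 mM resazurin.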

| SMILES | activity change, positive = activation |
| --- | --- |
| C#CCN(C)CCCOc1ccc(Cl)cc1Cl | 2.73% (inactive) |
| CN(C)CCCN1c2ccccc2Sc2ccc(C(F)(F)F)cc21 | 0.453% (inactive) |
| Nc1ncn([C@@H]2O[C@H](CO)[C@@H](O)[C@H]2O)c(=O)n1 | 1.77% (inactive) |
| CN(C)[C@@H]1C(=O)C(C(N)=O)=C(O)[C@@]2(O)C(=O)C3=C(O)c4c(O)ccc(Cl)c4[C@@H](O)[C@H]3C[C@@H]12 | -25.7% (inactive) |
| CC(C)COCC(CN(Cc1ccccc1)c1ccccc1)N1CCCC1 (centres undefined) | -4.34% (inactive) |
| CCN(CC)CCNC(=O)c1ccc(NC(C)=O)cc1 | -0.128% (inactive) |
| CCOC(=O)c1cnc2c(cnn2CC)c1NN=C(C)C | -0.779% (inactive) |
| COC(=O)C1=C(C)NC(C)=C(C(=O)OC(C)(C)CN(C)CCC(c2ccccc2)c2ccccc2)C1c1cccc([N+](=O)[O-])c1 (centres undefined) | -15% (inactive) |
| CCc1c(C)[nH]c2c1C(=O)C(CN1CCOCC1)CC2 (centres undefined) | -21.6% (inactive) |
| NCCCNCCSP(=O)(O)O | 0.612% (inactive) |
| CC(=O)Nc1nnc(S(N)(=O)=O)s1 | -3.33% (inactive) |
| NC/C=C/C(=O)O | 0.393% (inactive) |
| O=C(CCNNC(=O)c1ccncc1)NCc1ccccc1 | -3.16% (inactive) |
| C[C@@H](O)[C@H]1C(=O)N2C(C(=O)O)=C(SCCN=CN)C[C@H]12 | -6.52% (inactive) |
| CC(=O)[C@@]1(O)CC[C@H]2[C@@H]3CCC4=CC(=O)CC[C@]4(C)[C@H]3CC[C@@]21C | -4.56% (inactive) |
| CNC1(C)C2CCC(C2)C1(C)C (centres undefined) | -6.38% (inactive) |
| Cc1ccc(S(=O)(=O)NC(=O)NN2CCCCCC2)cc1 | 1.04% (inactive) |
| CC(=O)OCC1=C(C(=O)O)N2C(=O)[C@@H](NC(=O)Cc3cccs3)[C@H]2SC1 | -6.84% (inactive) |
| CCN1CCC[C@H]1CNC(=O)c1c(O)c(Cl)cc(Cl)c1OC | -8.88% (inactive) |
| C[C@H](CS)C(=O)N1CCC[C@H]1C(=O)O | -2.5% (inactive) |
| CN=C(NC#N)NCCSCc1nc[nH]c1C | -0.136% (inactive) |
| CCCNC(C)C(=O)Nc1ccccc1C (centres undefined) | -3.99% (inactive) |
| O=C(O)CN(CCN(CC(=O)O)CC(=O)O)CCN(CC(=O)O)CC(=O)O | -1.77% (inactive) |
| COc1cc2c(cc1OC)-c1cc(=Nc3c(C)cc(C)cc3C)n(C)c(=O)n1CC2 | -1.51% (inactive) |
| C[N+](C)(C)CCCCCCCCCC[N+](C)(C)C | -2.7% (inactive) |
| C=CCc1ccccc1OCC(O)CNC(C)C (centres undefined) | -5.06% (inactive) |
| CSc1ccc(C(=O)c2[nH]c(=O)[nH]c2C)cc1 | -4.69% (inactive) |
| OCCN1CCN(CC/C=C2/c3ccccc3Sc3ccc(C(F)(F)F)cc32)CC1 | -6.68% (inactive) |
